FAS-TE inh – FAS thioesterase (human) inhibition; hit rate 0.67% among 360,000; AID 602261; inhibition, % at 15 µM; P49327; recombinant FAS-TE, OMFH fluorogenic substrate, fluorescence endpoint;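 active means compounds whose normalised, plate-corrected inhibition of enzyme fluorescence in the single-dose primary screen is 50% or more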
MIN6 prolif – MIN6 beta-cell proliferation induction. hit rate 0.29% among 330,000. MIN6 cells proliferation, ATPlite luminescence, 48 h; cells starved in 0.2% serum; 100% = growth in 10% serum. proliferation, % at 10 µM;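 active means compounds whose signal lies at least 3.5 SD above the mean of all wells on their plate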
p-CIP stab down – lowers stability of the mouse p/CIP coactivator protein. Q05BA5. F442A p/CIP-EGFP cells, EGFP fluorescence, 16 h. decrease of EGFP signal, % at 10 µM. hit rate 0.01% among 290,000;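 active means EGFP signal decrease of at least 30% at 10 µM or well 3 SD below plate mean, unless failing retest; inactive means the rest, including hits failing retest or dose response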
Target sequence (Q05BA5 1-1403): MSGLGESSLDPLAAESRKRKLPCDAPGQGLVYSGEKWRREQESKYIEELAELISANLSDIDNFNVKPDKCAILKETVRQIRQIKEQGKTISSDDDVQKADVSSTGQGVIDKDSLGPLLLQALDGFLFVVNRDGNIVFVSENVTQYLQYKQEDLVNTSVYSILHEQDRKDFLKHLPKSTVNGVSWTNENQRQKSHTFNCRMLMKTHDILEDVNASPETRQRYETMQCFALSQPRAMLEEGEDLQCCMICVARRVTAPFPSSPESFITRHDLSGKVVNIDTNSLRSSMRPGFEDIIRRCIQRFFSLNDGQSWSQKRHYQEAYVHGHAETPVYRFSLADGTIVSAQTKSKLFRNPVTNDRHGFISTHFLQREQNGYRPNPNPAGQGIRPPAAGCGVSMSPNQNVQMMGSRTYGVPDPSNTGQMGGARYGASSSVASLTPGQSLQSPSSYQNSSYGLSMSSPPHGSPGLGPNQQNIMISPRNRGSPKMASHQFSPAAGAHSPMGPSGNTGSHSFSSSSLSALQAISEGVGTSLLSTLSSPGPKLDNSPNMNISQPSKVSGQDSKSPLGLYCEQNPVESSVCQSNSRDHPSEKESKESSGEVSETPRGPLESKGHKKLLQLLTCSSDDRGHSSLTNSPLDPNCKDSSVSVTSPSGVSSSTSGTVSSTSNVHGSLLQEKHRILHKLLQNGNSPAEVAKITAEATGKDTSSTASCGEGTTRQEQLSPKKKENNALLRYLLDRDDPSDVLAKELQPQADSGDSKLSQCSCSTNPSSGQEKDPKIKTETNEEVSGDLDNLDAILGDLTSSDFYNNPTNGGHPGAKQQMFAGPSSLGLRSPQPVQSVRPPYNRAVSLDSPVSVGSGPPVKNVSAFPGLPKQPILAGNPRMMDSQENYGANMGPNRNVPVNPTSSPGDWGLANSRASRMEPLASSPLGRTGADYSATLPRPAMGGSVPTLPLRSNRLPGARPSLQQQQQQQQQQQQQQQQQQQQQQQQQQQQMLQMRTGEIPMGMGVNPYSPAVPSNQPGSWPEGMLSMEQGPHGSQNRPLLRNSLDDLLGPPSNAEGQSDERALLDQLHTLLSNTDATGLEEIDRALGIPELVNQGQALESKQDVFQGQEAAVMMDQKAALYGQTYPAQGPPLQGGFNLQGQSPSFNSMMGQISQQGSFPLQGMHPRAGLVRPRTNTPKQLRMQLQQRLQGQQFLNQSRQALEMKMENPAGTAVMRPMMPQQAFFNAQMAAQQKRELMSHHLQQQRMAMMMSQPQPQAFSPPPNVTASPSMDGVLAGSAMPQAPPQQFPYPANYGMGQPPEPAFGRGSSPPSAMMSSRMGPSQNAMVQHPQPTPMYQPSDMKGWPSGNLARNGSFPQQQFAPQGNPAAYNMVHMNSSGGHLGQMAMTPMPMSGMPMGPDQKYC
MPTP inh – inhibitors of mitochondrial permeability transition pore. isolated mouse mitochondria, Ca2+ swelling absorbance, 30 min. hit rate 1.4% among 360,000. AID 602449. inhibition, % at 10 µM;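 active means inhibition of 50% or more, scaled per plate between neutral and stimulator controls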
GRIN3A LBD mod – modulators (binders) of human NR3A ligand-binding domain | NR3A LBD differential scanning fluorimetry, Tm shift; 0% = protein alone, 100% = glycine-bound protein | Tm shift relative to glycine control, % at 25 µM | hit rate 2.5% among 340,000;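 active means melting temperature shift of at least 10% of the positive control shift, at one fixed dose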
Of the large screens only hits and unclear results are named; the others gave an inactive call. The list is not random: actives were taken first. Their share in the collection is about 4.1%.

CN1CCN(c2ccc(NC(=O)c3cc([N+](=O)[O-])ccc3N3CCOCC3)cc2)CC1	none
O=C(COC(=O)c1cc(-c2ccccc2)nc2ccccc12)Nc1ccc2c(c1)OCO2	GRIN3A LBD mod 12.6
O=C(NCc1ccco1)Nc1cccc([N+](=O)[O-])c1	GRIN3A LBD mod 19
CCOC(=O)CC(=O)CSc1nc(N)c(C#N)c(-c2ccc(Cl)cc2)c1C#N	GRIN3A LBD mod 15.6
O=C(c1ccc(N2CCOCC2)c([N+](=O)[O-])c1)N1CCCCC1	none
NS(=O)(=O)c1ccc(Nc2nc(-c3ccc4ccccc4c3)cs2)cc1	GRIN3A LBD mod 24.6
Cc1ccc(S(=O)(=O)Nc2ccc(Cl)cc2)cc1NC(=O)c1cc2c(s1)CCCC2	GRIN3A LBD mod 12.3
Nc1c(Cl)cc(-c2csc(N3CCCC3c3nc4cc(Cl)c(N5CCCCC5)cc4n3CCCO)n2)cc1Cl (stereo unspecified)	none (no result: p-CIP stab down)
CCc1nc2c(OCC(=O)C(C)(C)C)cccn2c1N(C)C(=O)c1ccc(C)cc1	none (no result: MIN6 prolif, p-CIP stab down, GRIN3A LBD mod)
COc1ccc(C(=O)CC(=O)Nc2ccc([N+](=O)[O-])cc2)cc1	GRIN3A LBD mod 24.4
C[C@H](CO)N1C[C@H](C)[C@@H](CN(C)C(=O)Nc2ccc3c(c2)OCO3)Oc2ccc(NC(=O)Nc3ccc(C(F)(F)F)cc3)cc2C1=O	GRIN3A LBD mod 10.9 (no result: p-CIP stab down)
O=c1c2[nH]c3ccc(Br)cc3c2ncn1CCCn1ccnc1	GRIN3A LBD mod 16.3
CC(=O)N1CCC(=NNc2ccnc3cc(Cl)ccc23)CC1	none
CC(=O)c1ccc(N2CCN(C(=O)COc3ccccc3F)CC2)c(F)c1	GRIN3A LBD mod 10
CCOC(=O)c1ccc(NC(=S)N2CCCC(C(=O)N3CCCC3)C2)cc1 (stereo unspecified)	GRIN3A LBD mod 11
CCOC(=O)c1cc(CC)sc1NC(=O)c1cc(OCC)c(OCC)c(OCC)c1	GRIN3A LBD mod 11.2
O=C(Cc1ccc([N+](=O)[O-])cc1)Nc1ccc2c(c1)CCC2	none
CCOC(=O)[C@@H]1[C@H]2COc3ccc(Br)cc3[C@@H]2N2C(=O)N(c3ccc(F)cc3)C(=O)[C@]12C	none
COCCN(CC(=O)Nc1cccc(C)c1C)C(=O)CN1C(=O)NC2(CCCCC2)C1=O	none (no result: p-CIP stab down)
COc1ccc(CCNC(=O)CN2C(=O)NC(Cc3c[nH]c4ccccc34)C2=O)cc1 (stereo unspecified)	GRIN3A LBD mod 25
COc1cc(NC(=S)NC(C)=O)ccc1NC(=O)C(C)C	GRIN3A LBD mod 11
CCOc1ccc2nc(N3C(=O)CNC3=S)sc2c1	GRIN3A LBD mod 17
Cn1nc(C(C)(C)C)cc1C(=O)N1CCCCC1c1cc(C(=O)N2CCOCC2)no1 (stereo unspecified)	none (no result: MIN6 prolif, p-CIP stab down, GRIN3A LBD mod)
CC(CCc1ccccc1)N1CCN(C)CC1 (stereo unspecified)	none
Cc1cc([N+](=O)[O-])nn1CCCC(=O)Nc1cc(Oc2ccccc2)cc([N+](=O)[O-])c1	none
COc1cccc(NC(=O)C(Sc2nnc(Nc3ccccc3C)s2)c2ccccc2)c1 (stereo unspecified)	GRIN3A LBD mod 11.2
O=C(c1ccc(OC2CCN(Cc3ccc(C(F)(F)F)cc3)CC2)cc1)N1CCCCC1	none
O=C(COc1ccc2ccccc2c1Br)Nc1cccnc1	none
Cc1sc(NC(=O)Nc2ccccc2)c(C(N)=O)c1C	GRIN3A LBD mod 13
Cc1cc(=O)[nH]c(SCC(=O)N2CCC(Cc3ccccc3)CC2)n1	none
CN(CC(=O)Nc1ccccc1Br)C(=O)c1cccnc1Nc1cccc(C(F)(F)F)c1	GRIN3A LBD mod 15
Cc1csc(NC(=O)CSc2nnc(-c3ccoc3C)o2)n1	none
N#Cc1ccc(NC(=O)Nc2ccc(Oc3ccc(NC(=O)Nc4ccc(C#N)cc4)cc3)cc2)cc1	GRIN3A LBD mod 32.3
CCN(CC(=O)Nc1ccc(OC)cc1)C(=O)c1cc([N+](=O)[O-])ccc1N1CCOCC1	none (no result: p-CIP stab down)
ON=C1c2ccccc2-c2cc(Br)ccc21	none (no result: MIN6 prolif, p-CIP stab down)
O=C(/C=C/c1c[nH]c2ccccc12)c1ccccc1	GRIN3A LBD mod 24
CC(=O)NC(=S)Nc1ccc(NC(=S)NC(=O)c2cccs2)cc1	none
CN1CCN(C2Cc3cc(Cl)ccc3Sc3cc(F)ccc32)CC1 (stereo unspecified)	none (no result: p-CIP stab down)
O=C(Nc1ccccc1)Nc1ccc(Nc2ccccc2)cc1	GRIN3A LBD mod 29 (no result: p-CIP stab down)
O=C(Nc1ccc(COc2ccccc2)cc1)c1cccc([N+](=O)[O-])c1	GRIN3A LBD mod 22
COc1cc(CN2C[C@@H](CO)O[C@@H](n3cnc4c(N5CCCC5)ncnc43)C2)cc(OC)c1OC	none (no result: MIN6 prolif, p-CIP stab down, GRIN3A LBD mod)
COc1cc(NC(=O)c2cc(-c3ccccc3)on2)cc(OC)c1OC	none
Cc1ccc2c(c1)N(C(=O)CCC(=O)NCc1ccccn1)CC(C)O2 (stereo unspecified)	none
CSCCC(NC(=O)c1cccc([N+](=O)[O-])c1)c1nc2ccccc2[nH]1 (stereo unspecified)	none
CC[C@@H](C(=O)n1nc(C)cc1C)[C@H](NS(=O)(=O)c1ccc(C)cc1)c1ccccc1	GRIN3A LBD mod 13
O=C(O)c1ccc(-c2noc(-c3cccc(C(F)(F)F)c3)n2)cc1	GRIN3A LBD mod 12.8 (no result: p-CIP stab down)
c1ccc(-c2nc(NCc3ccco3)c3ccccc3n2)nc1	none
Cc1ccc(S(=O)(=O)Nc2ccc(-c3nc4ccc(C)cc4s3)cc2)cc1	GRIN3A LBD mod 16.0
O=C1N=c2ccccc2=C1c1sc(=S)n(-c2ccc(O)cc2)c1O	GRIN3A LBD mod 29.0
S=C(Nc1ccc2cn[nH]c2c1)Nc1ccccc1Cl	none
COc1ccc(NS(=O)(=O)c2ccc(O)c(C(=O)OCC(=O)Nc3ccc4c(c3)OCCO4)c2)cc1	GRIN3A LBD mod 19.1
OCC1OC(Oc2c[nH]c3ccccc23)C(O)C(O)C1O (stereo unspecified)	none (no result: p-CIP stab down)
COc1ccc(NC(=O)Nc2sc(=S)n(C)c2C)cc1	GRIN3A LBD mod 23.9
c1ccc2c(c1)C1=NCCN1c1ccccc1-2	none (no result: MIN6 prolif, p-CIP stab down, GRIN3A LBD mod)
Cc1ccc(C(=O)N2CCCC2)cc1S(=O)(=O)N1CCOCC1	none
C=CCn1c(=NC(=O)c2sc3ccccc3c2Cl)sc2cc(S(N)(=O)=O)ccc21	GRIN3A LBD mod 15.5
O=C1ON=C(c2ccccc2)/C1=C/c1ccc(-c2ccccc2[N+](=O)[O-])o1	GRIN3A LBD mod 23 (no result: MIN6 prolif)
C[C@@H]1C(c2ccccc2)=NN(c2ccc(Br)cc2)[C@H]1C(=O)N1CCOC1=O	none (no result: MIN6 prolif, p-CIP stab down)
COc1ccc(/C=N/Nc2nc(Nc3ccccc3)nc(N3CCCC3)n2)cc1[N+](=O)[O-]	GRIN3A LBD mod 25.9
COc1cc(C(F)(F)F)c(C(=O)N(C)Cc2cccc(Cl)c2)cn1	GRIN3A LBD mod 13.9
COc1ccc(C)cc1NC(=O)CSc1nnnn1Cc1ccccc1	GRIN3A LBD mod 15

Assay outcomes (PubChem BioAssay)
